SW480 rereplic = inducers of DNA re-replication in SW480 colon cancer cells | SW480 DNA re-replication, Hoechst DNA content imaging, 48 h | Potency, µM (titrated, usually from 46.1 µM), for inactives: top-dose re-replication activation, actives largely listed as activators | actives 1.8% (n = 340,000) | AID 624297; note: % of control where 0% means no effect; nearly all actives have a fitted effect of over 55% in size
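Compounds, transferred as 23 nL by pin tool, were incubated with cells for 48 hr; DNA content per nucleus was then quantified by Hoechst staining and fluorescence plate imaging.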
HT1080 IDH1KD tx = kills HT-1080 cells with IDH1 knockdown; actives 2% (n = 360,000); Potency, µM (top dose mostly 46.1 µM), without a hit: at the top dose activity, negative = toxicity, usual class: cytotoxic; HT-1080 IDH1 knockdown viability, ATP luminescence, 48 h;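 note: 0% = DMSO wells and -100% = cell-free medium wells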
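After a 2 h attachment period, IDH1KD HT-1080 cells took pin-transferred compound for 48 h at 37 °C; ATP-based luminescence after 10 min room-temperature reagent incubation reported viability.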
HT1080-NT tox = kills 2HG-producing HT-1080-NT fibrosarcoma cells; HT-1080-NT fibrosarcoma viability, CellTiter-Glo ATP luminescence, 48 h; Potency, µM (top dose mostly 46.1 µM), without a hit: top-dose activity, negative = less viability, actives largely listed as cytotoxic; actives 1.6% (n = 360,000);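 note: NT is the 2HG producing partner of a matched IDH1 knockdown line; 0% = DMSO-treated cells and -100% = media-only wells without cells; nearly all actives have a fitted effect of over 55% in size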
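750 cells/well, RPMI + 5% FBS; 2 h settle, compound pin-transfer, 48 h at 37 degrees C. CellTiter-Glo 10 min RT, luminescence. Normalized to DMSO and media-only wells.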
KB-3-1 tox = KB-3-1 parental cell cytotoxicity. KB-3-1 viability, CellTiter-Glo ATP luminescence, 72 h. Potency, µM (doses to about 46.1 µM), most hits filed as cytotoxic. actives 1.4% (n = 400,000); note: % is set by controls: 0 for no effect and ±100 for the full control effect; nearly all actives have a fitted effect of over 60% in size
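Viability of parental KB-3-1 cells, measured by CellTiter-Glo luminescence, followed a 72 h incubation at 37 °C with pinned compounds in phenol-red-free DMEM containing 10% FBS.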
MCF10A rerep = induces DNA re-replication in MCF 10a normal breast cells. Potency, µM (highest dose often 46.1 µM), without a hit: top-dose activity, positive = re-replication, hits mostly activators. AID 624296. MCF 10A DNA re-replication, Hoechst nuclear intensity, 48 h. actives 2.9% (n = 350,000); note: % of control where 0% means no effect; nearly all actives have a fitted effect of over 50% in size
KB-V1 MDR tox = KB-V1 MDR subline cytotoxicity; KB-V1 MDR cells viability, CellTiter-Glo, 72 h; AID 1347076; actives 3.4% (n = 400,000); Potency, µM (titrated, usually from 46.1 µM), actives largely listed as cytotoxic; note: % is set by controls: 0 for no effect and ±100 for the full control effect; nearly all actives have a fitted effect of over 60% in size
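Potencies derive from concentration-effect curves fitted to normalized luminescence (CellTiter-Glo) of KB-V1 cells treated for 72 h at 37 degrees C in phenol-red-free DMEM containing 10% FBS.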
Numbers without * were called inactive; i = inactive; ? = inconclusive; · = no result given; [ ] = another dose, or the depositor's remark. Only some compounds are listed: those with a hit (about 7.9% of all), similar ones and a draw of the others. Calls come from the whole dose curve; as a rule, active = well fitted curve in the direction sought with a large enough effect; inconclusive = small, poorly fitted or top-dose-only effect, or another doubt; inactive = no such curve, though single readings can be large; an effect the other way counts as inactive or inconclusive. Potency is the fitted concentration of half-maximal effect.

SMILES	SW480 rereplic	HT1080 IDH1KD tx	HT1080-NT tox	KB-3-1 tox	MCF10A rerep	KB-V1 MDR tox
CN1CCN([C@H]2CS(=O)(=O)N[C@@H]2COCc2ccccc2)CC1	·	3.0%	26.9%	i	·	i
CCn1nc(C)c2c(-c3ccccc3)cc(=O)n(C(C)C(=O)Nc3ccc(OC)c(OC)c3)c21 (stereo not given)	·	·	·	i	·	i
COc1ccc(NS(=O)(=O)c2cc(C)ccc2NC(=O)c2cc(C)oc2C)cc1	0.731µM*	0.92µM*	0.581µM*	0.0411µM*	0.651µM*	0.259µM*
CCCCC(=O)N(C)c1c(CC)nc2c(OCCOc3ccc(F)cc3)cccn12	·	-12.3%	-2.2%	i	·	i
COc1ccccc1-c1nn2c(-c3ccco3)nnc2s1	-8.5%	-16.8%	-2.5%	i	19.4%	10.3µM*
Cc1ccc(S(=O)(=O)c2nc(-c3ccco3)oc2SCc2ccc(F)cc2)cc1	·	·	·	i	·	?
CCOc1ccccc1-c1nc2c([nH]1)c(=O)n(C)c(=O)n2C	19.0%	3.0%	5.0%	?	1.6%	10.3µM*
Cc1nn(-c2ccccc2)c(C)c1/C=N/NC(=O)CSc1nnc(-c2ccccc2)n1-c1ccc(Cl)cc1	-4.2%	-15.9%	1.3%	i	?	i
COc1cc(CCC(=O)Nc2ccc(C)c(S(=O)(=O)N3CCCCCC3)c2)cc(OC)c1OC	-2.0%	?	-3.9%	6.51µM*	12.6%	3.66µM*
CCN(CC)S(=O)(=O)c1ccc(N2CCN(C)CC2)c(NC(=O)Nc2ccc(C)cc2)c1	1.8%	20.6µM*	8.2µM*	i	11.6µM*	i
COc1cc(CCC(=O)Nc2ccc(S(=O)(=O)N3CCCC3)cc2)cc(OC)c1OC	-10.2%	-3.9%	1.0%	i	12.0%	i
C=CCn1c(SCC(=O)Nc2cc(C)nn2-c2ccccc2)nnc1C1CCCCC1	-2.5%	9.1%	-1.9%	i	0.4%	5.8µM*
Cn1c2ccccc2c(=O)c2ccc(Cl)cc21	·	0.0%	-1.1%	?	·	13µM*
CC1(C)C(=O)N(CC(=O)Nc2ccc(Cl)cc2)c2ccccc21	·	·	·	i	·	?
O=C(CCC1CCCCC1)NNC(=O)c1cnccn1	2.91µM*	-19.2%	-1.1%	i	?	?
CCOC(=O)c1[nH]c(C)c(C(=O)OCc2ccccc2F)c1C	7.31µM*	9.2µM*	11.6µM*	4.61µM*	8.2µM*	2.31µM*
O=C(CCCCCn1c(=S)[nH]c2ccc(N3CCOCC3)cc2c1=O)NCc1ccccc1	-2.5%	19.1%	3.2%	i	21.9%	i
CCOc1cccc(CN2CCC(n3nccc3NC(=O)C3CCCC3)CC2)c1	0.9%	-1.4%	-3.2%	i	3.0%	16.4µM*
CC(=O)c1ccc(N2CCN(C(=O)Cn3ncc4c3-c3ccccc3OC4)CC2)cc1	·	·	·	i	·	i
CCOc1ccc(Nc2oc(-c3ccc(COc4ccccc4C)o3)nc2C#N)cc1	·	·	·	?	·	i
CC1CCCN(c2ccc([N+](=O)[O-])cc2C(=O)c2ccccc2)C1 (stereo not given)	4.11µM*	2.91µM*	?	?	?	i
Nc1ccccc1N1C(=O)c2cccc3cccc(c23)C1=O	18.4µM*	-2.1%	-3.5%	i	8.2µM*	?
CC(C)c1ccc(CC(=O)N2CCC2(C)C(=O)Nc2cnc3ccccc3c2)cc1 (stereo not given)	·	?	?	i	·	i
CC(C(=O)Nc1ccccc1-c1ccccc1)N1CCN(S(=O)(=O)c2ccccc2)CC1 (stereo not given)	11.5%	-5.1%	-3.8%	i	?	2.91µM*
CN1CCOc2cc(S(=O)(=O)N3CCN(c4nc(-c5cccs5)nc5ccccc45)CC3)ccc21	·	3.3%	14.8%	·	·	·
SMILES	SW480 rereplic	HT1080 IDH1KD tx	HT1080-NT tox	KB-3-1 tox	MCF10A rerep	KB-V1 MDR tox
COc1ccccc1-c1cc(C(F)(F)F)nc(S(=O)(=O)CCCC(=O)Nc2cc(OC)c(OC)c(OC)c2)n1	·	·	·	i	·	?
N#Cc1ccccc1OCCCNC1CCCC1	6.1%	1.5%	15.5%	i	-4.2%	i
O=C(O)CCCCCN1C(=O)/C(=C/c2cn(-c3ccccc3)nc2-c2cccs2)SC1=S	?	?	?	i	26.4%	i
Cc1ccc(-c2nnc(SCC(=O)N/N=C/c3ccccc3C(=O)O)n2-c2ccc(C)cc2)cc1	13.9%	-1.6%	2.4%	i	12.9%	i
CCOc1ncccc1C(=O)Nc1ccccc1C(=O)NCc1ccc2c(c1)OCO2	13.3%	-15.5%	-5.2%	i	?	5.17µM*
CC(NCc1ccc2c(c1)OCO2)C(=O)N1CCc2ccccc21 (stereo not given)	?	-3.0%	-4.1%	i	-70.5%	5.17µM*
COc1cc(/C=N/O)cc(Br)c1OCC(=O)NCc1ccccc1	10.4%	7.7%	8.7%	i	-38.8%	16.4µM*
CN(C)CCCNC(=O)/C(=C/c1ccc(-c2ccc([N+](=O)[O-])cc2)o1)NC(=O)c1ccccc1	?	-8.8%	-20.3%	i	?	i
CCc1cccc2c1Sc1ccccc1CC2N1CCNCC1 (stereo not given)	86.4%	?	-17.8%	?	?	13µM*
Cc1ccc(-n2ncc3c(N4CCCC4)ncnc32)c(C)c1	-3.1%	-3.4%	-2.4%	i	9.2%	i
O=C(/C=C/c1cccnc1)c1ccc(NC(=O)c2cccc(Br)c2)cc1	2.2%	-14.6%	-13.1%	?	2.2%	7.94µM*
Cc1ccc(N2C(N)=C(C#N)C(c3cccnc3)C3=C2CCCC3=O)cc1 (stereo not given)	0.4%[9.22 µM]	-1.2%	3.2%	?	17.3%	i
CCc1sc(Nc2cccc(C)c2C)nc1-c1cc2cccc(OC)c2oc1=O	·	·	·	i	·	i
C/C(=N/NC(=O)c1cccs1)c1ccc(NC(=O)COc2ccc(Cl)cc2)cc1	?	8.7%	14.2%	?	5.17µM*	i
CC1(C(=O)NCc2ccccc2)Cc2c(-c3ccccc3)ccnc2O1 (stereo not given)	·	?	?	20.6µM*	·	?
S=C1Cc2ccccc2C(c2ccc(Cl)cc2)N1 (stereo not given)	?	-22.7%	-11.2%	i	16.4µM*	i
CC(=O)Nc1ccc(S(=O)(=O)Oc2ccc(N3C(=O)C4CCCCC4C3=O)cc2)cc1 (stereo not given)	-16.2%	-11.7%	-17.2%	?	8.8%	18.4µM*
CC(=O)c1ccc(OCc2cc(C(=O)N3CCC(c4ccncc4)CC3)no2)cc1	-19.3%	23.1µM*	18.4µM*	i	?	i
